The results in this text go back to ChEMBL document CHEMBL1961873, “Compounds: GSK PKIS; Assays: Nanosyn kinase panel” (2012).

Broadly, the inhibition is the drop in the measured response relative to a control, in per cent.

The target in assay [1] is T1, Serine/threonine-protein kinase D2 (Homo sapiens) (UniProt Q9BZL6).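 Also: mean value of PRKD2 inhibition, from the GSK PKIS screening panel.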
T1 sequence (whole entry): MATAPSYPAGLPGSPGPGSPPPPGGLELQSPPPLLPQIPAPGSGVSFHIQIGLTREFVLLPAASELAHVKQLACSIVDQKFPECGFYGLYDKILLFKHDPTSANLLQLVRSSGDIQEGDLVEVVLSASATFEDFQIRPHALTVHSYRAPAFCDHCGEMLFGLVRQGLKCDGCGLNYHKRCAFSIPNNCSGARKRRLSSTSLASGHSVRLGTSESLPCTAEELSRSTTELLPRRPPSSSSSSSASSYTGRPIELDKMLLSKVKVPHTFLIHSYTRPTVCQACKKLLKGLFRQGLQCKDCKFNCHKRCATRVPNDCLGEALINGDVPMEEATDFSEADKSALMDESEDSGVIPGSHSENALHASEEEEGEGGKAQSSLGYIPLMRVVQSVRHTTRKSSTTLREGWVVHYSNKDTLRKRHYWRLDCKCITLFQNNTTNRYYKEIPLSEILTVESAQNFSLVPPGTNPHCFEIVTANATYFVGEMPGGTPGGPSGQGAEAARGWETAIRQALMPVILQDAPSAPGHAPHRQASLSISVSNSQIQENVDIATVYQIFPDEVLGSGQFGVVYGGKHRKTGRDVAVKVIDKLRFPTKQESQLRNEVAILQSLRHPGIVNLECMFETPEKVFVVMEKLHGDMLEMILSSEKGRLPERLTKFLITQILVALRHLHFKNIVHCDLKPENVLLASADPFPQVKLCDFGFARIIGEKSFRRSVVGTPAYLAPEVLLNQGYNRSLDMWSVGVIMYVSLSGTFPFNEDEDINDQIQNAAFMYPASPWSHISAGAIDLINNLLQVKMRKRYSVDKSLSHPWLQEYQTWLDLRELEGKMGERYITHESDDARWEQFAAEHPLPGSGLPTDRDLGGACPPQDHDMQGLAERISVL
The conditions noted are these: at 1 µM.

In assay [2] the target is T2, Serine/threonine-protein kinase D3 (Homo sapiens) (UniProt O94806).
T2 sequence (whole entry): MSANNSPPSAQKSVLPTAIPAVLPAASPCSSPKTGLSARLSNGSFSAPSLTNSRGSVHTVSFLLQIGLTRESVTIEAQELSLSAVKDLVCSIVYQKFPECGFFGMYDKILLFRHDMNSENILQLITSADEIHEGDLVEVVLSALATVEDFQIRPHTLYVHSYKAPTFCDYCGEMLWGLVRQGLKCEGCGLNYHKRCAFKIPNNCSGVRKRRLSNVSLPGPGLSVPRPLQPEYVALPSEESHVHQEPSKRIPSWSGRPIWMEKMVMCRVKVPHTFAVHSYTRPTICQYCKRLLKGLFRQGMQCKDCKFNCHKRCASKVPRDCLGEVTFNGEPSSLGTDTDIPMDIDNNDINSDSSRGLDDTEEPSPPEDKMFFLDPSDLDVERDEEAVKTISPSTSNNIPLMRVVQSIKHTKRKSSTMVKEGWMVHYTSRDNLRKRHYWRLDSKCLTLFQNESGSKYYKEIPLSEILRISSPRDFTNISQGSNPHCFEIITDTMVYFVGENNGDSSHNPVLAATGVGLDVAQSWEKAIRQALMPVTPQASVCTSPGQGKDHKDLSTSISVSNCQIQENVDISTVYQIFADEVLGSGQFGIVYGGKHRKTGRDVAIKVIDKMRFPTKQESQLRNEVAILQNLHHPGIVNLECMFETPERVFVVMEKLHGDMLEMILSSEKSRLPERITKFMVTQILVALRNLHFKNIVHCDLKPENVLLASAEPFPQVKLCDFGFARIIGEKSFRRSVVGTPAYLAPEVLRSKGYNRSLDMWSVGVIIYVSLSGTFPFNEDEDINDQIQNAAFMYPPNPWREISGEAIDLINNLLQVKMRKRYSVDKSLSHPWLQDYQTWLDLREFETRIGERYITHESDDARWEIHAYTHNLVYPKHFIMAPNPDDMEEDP
Particulars: at 0.1 µM.

Assay [3] deals with T2, Serine/threonine-protein kinase D3 (Homo sapiens). Particulars: at 1 µM.
Assay [4] addresses T3, cGMP-dependent protein kinase 1 (Homo sapiens) (UniProt Q13976).
T3 sequence (whole entry): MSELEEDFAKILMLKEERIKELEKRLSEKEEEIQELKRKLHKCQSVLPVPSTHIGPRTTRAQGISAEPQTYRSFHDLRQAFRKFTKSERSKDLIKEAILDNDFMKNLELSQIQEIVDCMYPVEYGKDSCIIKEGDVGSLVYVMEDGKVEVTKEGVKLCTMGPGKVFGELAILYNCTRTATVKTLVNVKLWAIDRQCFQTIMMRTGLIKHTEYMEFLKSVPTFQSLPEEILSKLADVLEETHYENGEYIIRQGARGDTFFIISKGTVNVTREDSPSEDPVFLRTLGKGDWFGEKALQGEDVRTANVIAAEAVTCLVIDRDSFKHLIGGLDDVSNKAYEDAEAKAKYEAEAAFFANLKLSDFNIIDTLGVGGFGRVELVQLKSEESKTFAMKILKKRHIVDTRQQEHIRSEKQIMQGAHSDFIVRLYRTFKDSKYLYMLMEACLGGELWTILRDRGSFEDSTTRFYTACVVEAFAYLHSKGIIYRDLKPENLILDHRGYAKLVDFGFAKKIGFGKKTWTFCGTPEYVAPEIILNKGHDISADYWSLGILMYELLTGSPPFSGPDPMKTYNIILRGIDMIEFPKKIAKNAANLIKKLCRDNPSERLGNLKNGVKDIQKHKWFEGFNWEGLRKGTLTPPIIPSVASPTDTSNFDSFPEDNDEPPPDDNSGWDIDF
Particulars: at 0.1 µM.

The target of assay [5] is T3, cGMP-dependent protein kinase 1 (Homo sapiens). The conditions noted are these: at 1 µM.
For assay [6], the target named is T4, cGMP-dependent protein kinase 2 (Homo sapiens) (UniProt Q13237).
T4 sequence (whole entry): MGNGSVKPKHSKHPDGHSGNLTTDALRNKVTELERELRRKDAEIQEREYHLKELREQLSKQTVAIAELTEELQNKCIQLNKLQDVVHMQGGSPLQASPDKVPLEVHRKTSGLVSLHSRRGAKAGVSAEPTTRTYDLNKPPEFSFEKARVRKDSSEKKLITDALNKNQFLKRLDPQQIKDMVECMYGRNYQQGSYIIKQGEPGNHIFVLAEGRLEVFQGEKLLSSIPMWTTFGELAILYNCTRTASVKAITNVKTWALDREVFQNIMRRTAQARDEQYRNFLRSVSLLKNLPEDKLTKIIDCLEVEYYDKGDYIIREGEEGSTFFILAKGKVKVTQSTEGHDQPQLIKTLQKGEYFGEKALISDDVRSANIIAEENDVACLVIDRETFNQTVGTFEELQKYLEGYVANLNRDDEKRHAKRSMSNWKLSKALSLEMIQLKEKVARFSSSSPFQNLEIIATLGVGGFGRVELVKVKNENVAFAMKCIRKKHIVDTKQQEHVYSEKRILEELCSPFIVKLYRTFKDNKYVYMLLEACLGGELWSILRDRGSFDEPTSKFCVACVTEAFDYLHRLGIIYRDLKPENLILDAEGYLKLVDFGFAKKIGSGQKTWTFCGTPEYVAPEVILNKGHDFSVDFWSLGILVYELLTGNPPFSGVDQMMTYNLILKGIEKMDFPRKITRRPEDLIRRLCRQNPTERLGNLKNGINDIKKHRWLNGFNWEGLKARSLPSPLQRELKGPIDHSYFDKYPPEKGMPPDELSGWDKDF
Particulars: at 0.1 µM.

Assay [7] deals with T4, cGMP-dependent protein kinase 2 (Homo sapiens). The conditions noted are these: at 1 µM.
For assay [8], the target named is T5, cAMP-dependent protein kinase catalytic subunit PRKX (Homo sapiens) (UniProt P51817).
T5 sequence (whole entry): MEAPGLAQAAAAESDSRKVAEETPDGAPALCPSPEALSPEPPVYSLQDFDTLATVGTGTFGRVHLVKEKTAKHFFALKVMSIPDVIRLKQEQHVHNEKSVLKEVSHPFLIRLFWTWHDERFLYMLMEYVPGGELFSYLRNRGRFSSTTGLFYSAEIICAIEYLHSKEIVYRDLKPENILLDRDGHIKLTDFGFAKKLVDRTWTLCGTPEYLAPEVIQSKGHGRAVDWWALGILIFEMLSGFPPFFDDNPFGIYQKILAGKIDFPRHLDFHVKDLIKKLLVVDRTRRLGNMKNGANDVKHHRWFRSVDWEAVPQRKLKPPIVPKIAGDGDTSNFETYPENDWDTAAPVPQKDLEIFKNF
The conditions noted are these: at 0.1 µM.

Assay [9] deals with T5, cAMP-dependent protein kinase catalytic subunit PRKX (Homo sapiens). The conditions noted are these: at 1 µM.
Assay [10] deals with Rho-associated protein kinase 1 (Homo sapiens) (UniProt Q13464). Particulars: at 0.1 µM.
Sequence of Rho-associated protein kinase 1 (Homo sapiens) (Q13464 2-1354 limits assumed): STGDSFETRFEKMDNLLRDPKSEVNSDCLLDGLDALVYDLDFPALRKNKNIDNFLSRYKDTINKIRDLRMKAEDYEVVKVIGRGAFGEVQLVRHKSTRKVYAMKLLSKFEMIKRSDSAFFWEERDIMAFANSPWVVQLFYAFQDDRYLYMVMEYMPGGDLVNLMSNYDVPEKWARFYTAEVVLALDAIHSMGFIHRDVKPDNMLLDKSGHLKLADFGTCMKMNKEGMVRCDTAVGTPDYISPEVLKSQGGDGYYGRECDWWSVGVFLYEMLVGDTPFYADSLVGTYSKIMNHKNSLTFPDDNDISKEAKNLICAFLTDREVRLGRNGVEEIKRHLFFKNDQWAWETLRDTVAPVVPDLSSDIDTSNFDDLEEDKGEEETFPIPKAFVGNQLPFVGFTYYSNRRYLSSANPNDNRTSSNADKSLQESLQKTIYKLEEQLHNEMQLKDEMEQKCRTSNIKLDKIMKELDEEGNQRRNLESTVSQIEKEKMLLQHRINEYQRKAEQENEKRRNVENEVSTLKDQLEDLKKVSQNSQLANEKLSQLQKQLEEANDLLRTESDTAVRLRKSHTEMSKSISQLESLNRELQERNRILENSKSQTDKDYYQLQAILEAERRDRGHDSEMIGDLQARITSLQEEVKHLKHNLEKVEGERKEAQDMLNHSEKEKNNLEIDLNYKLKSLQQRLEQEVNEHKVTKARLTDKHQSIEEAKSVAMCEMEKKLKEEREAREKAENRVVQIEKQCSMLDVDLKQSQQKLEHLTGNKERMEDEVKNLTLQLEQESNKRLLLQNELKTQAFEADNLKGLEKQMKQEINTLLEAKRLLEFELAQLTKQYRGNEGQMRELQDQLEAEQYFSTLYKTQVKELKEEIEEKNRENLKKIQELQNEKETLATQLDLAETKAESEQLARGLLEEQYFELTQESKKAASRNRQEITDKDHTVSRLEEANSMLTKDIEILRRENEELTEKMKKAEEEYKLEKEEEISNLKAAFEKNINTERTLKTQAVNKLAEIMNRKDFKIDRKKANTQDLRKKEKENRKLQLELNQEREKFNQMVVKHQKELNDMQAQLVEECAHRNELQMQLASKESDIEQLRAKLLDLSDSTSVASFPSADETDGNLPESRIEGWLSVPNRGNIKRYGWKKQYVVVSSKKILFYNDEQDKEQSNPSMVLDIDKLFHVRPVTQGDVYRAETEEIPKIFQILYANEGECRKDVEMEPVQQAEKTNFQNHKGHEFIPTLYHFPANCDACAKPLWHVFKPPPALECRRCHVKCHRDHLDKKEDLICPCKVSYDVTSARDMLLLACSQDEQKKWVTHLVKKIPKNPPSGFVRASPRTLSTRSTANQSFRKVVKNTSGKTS
For assay [11] the target is unchanged. Particulars: at 1 µM.
Assay [12] deals with Rho-associated protein kinase 2 (Homo sapiens) (UniProt O75116). Particulars: at 0.1 µM.
Sequence of Rho-associated protein kinase 2 (Homo sapiens) (O75116 whole entry, looked up): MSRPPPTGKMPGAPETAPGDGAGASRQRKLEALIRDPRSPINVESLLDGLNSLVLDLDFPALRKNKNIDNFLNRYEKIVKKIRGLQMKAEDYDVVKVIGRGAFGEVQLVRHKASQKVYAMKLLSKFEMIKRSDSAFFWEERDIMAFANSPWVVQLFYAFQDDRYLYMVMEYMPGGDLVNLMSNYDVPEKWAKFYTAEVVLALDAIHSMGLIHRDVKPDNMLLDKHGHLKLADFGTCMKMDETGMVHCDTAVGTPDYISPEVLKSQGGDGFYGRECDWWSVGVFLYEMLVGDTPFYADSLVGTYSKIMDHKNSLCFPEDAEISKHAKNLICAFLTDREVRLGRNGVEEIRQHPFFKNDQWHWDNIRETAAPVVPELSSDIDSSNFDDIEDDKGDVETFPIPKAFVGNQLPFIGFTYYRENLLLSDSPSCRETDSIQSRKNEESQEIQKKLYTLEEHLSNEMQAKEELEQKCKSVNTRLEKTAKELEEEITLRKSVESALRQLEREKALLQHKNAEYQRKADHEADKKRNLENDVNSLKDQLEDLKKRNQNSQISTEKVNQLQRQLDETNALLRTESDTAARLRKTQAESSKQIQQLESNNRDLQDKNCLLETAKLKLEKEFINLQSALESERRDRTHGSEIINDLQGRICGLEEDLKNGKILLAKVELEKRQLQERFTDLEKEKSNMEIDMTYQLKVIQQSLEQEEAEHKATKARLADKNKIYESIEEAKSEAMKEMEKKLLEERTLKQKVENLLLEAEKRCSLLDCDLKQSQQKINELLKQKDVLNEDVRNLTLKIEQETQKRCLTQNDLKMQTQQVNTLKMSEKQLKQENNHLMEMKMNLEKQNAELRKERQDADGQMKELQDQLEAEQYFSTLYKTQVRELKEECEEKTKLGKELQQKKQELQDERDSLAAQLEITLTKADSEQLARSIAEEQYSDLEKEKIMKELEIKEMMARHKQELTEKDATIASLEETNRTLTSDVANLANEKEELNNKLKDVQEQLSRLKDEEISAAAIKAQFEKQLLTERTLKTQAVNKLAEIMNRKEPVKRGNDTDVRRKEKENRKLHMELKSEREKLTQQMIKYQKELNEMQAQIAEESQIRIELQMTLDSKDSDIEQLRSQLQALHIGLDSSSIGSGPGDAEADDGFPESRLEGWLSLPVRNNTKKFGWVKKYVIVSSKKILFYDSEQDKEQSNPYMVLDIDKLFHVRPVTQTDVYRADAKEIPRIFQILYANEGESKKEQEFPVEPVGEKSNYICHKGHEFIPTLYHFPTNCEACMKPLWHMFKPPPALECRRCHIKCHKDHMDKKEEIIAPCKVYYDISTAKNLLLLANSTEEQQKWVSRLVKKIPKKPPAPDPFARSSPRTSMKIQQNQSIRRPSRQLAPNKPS
The target is the same in assay [13]. Particulars: at 1 µM.
Assay [14] deals with Ribosomal protein S6 kinase alpha-1 (Homo sapiens) (UniProt Q15418). The conditions noted are these: at 0.1 µM.
Sequence of Ribosomal protein S6 kinase alpha-1 (Homo sapiens) (Q15418 whole entry): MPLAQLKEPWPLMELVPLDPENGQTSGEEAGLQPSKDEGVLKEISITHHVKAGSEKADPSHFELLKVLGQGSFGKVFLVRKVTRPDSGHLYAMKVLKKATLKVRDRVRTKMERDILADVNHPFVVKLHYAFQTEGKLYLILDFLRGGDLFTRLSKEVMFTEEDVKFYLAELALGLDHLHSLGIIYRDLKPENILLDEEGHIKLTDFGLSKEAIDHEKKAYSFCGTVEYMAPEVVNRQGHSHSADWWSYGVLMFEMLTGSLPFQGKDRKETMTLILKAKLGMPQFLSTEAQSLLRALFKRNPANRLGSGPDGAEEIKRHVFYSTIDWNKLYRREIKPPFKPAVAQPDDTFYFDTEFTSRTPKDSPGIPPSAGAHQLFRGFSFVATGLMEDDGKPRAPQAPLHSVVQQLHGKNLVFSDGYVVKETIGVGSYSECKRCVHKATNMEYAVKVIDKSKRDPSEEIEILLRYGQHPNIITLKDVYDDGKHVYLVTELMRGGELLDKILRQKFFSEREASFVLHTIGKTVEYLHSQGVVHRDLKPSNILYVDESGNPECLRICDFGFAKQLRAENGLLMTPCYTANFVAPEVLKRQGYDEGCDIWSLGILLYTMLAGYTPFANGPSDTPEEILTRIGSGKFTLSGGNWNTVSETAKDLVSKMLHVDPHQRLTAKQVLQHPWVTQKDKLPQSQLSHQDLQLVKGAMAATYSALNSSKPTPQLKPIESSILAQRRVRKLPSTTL
Assay [15] has the same target. Particulars: at 1 µM.
Assay [16] concerns the target Ribosomal protein S6 kinase alpha-3 (Homo sapiens) (UniProt P51812). The conditions noted are these: at 0.1 µM.
For assay [17] the target is unchanged. Particulars: at 1 µM.
The target of assay [18] is Ribosomal protein S6 kinase alpha-2 (Homo sapiens) (UniProt Q15349). Particulars: at 0.1 µM.
Sequence of Ribosomal protein S6 kinase alpha-2 (Homo sapiens) (Q15349 whole entry): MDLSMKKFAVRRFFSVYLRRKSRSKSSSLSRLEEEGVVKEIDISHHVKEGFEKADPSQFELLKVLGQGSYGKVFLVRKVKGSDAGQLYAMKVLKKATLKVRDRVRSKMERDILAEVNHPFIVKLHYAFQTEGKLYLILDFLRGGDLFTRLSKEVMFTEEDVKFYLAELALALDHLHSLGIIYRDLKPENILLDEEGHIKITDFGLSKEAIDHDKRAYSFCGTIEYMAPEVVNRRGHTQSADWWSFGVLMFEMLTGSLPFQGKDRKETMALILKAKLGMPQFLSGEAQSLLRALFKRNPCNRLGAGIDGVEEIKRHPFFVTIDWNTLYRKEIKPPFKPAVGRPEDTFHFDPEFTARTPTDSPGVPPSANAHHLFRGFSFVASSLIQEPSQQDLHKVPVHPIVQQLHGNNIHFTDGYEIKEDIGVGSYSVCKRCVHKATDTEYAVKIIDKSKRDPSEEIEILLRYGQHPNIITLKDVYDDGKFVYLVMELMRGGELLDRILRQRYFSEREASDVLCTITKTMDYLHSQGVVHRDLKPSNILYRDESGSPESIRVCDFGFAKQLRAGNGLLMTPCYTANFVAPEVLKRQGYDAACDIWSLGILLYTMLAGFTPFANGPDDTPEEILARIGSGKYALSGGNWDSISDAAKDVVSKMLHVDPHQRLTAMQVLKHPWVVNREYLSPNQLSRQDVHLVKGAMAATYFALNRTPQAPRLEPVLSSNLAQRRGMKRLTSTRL
Assay [19] shares this target. Particulars: at 1 µM.
In assay [20] the target is Ribosomal protein S6 kinase alpha-6 (Homo sapiens) (UniProt Q9UK32). The conditions noted are these: at 0.1 µM.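 Also: reported value is the mean inhibition of RSK4, from the GSK PKIS kinase inhibitor screen.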

Sequence of Ribosomal protein S6 kinase alpha-3 (Homo sapiens) (P51812 whole entry): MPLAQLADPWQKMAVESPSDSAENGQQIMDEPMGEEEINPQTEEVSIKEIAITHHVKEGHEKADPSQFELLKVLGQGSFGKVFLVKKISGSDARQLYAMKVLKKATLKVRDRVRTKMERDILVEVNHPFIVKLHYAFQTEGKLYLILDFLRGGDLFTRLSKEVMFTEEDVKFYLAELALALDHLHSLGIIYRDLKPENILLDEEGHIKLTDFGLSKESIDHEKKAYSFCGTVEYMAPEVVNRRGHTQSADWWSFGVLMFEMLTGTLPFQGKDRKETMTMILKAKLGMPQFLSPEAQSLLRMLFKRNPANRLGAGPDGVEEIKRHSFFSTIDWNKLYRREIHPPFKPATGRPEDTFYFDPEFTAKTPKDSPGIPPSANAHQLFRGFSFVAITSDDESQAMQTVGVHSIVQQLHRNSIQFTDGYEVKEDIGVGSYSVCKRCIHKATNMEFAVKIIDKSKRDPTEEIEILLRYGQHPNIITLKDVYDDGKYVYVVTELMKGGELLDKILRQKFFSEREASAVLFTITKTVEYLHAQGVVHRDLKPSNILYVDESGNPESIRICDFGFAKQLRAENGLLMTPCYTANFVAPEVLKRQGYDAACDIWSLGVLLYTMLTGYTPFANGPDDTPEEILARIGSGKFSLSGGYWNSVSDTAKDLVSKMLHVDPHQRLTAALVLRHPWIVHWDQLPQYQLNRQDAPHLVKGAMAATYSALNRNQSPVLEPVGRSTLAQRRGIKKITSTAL

As for `Nc1nc(-c2ccc3c(c2)C(=Cc2cc(Br)c(O)c(Br)c2)C(=O)N3)cs1`, the inhibition was -1.39% in assay [1]; -1.58% in assay [2]; -1.34% in assay [3]; 0.42% in assay [4]; 1.43% in assay [5]; -0.63% in assay [6]. The inhibition was 1.49% in [7]; -0.49% in assay [8]; 0.42% in assay [9]; -0.08% in [10]; -0.02% in [11]; -0.52% in assay [12]. Besides, the inhibition was 2.2% in [13]; -0.32% in assay [14]; 4.1% in assay [15]; -0.26% in assay [16]; 1.6% in [17]; -0.77% in assay [18]. In addition, the inhibition in [19] is 1.44%; in assay [20], -0.07%.
In the case of `COc1cc(C)c(NC(=O)CN(C)C)cc1Nc1nc(Nc2cccc(F)c2C(N)=O)c2cc[nH]c2n1`, the inhibition in [1] came out at 31.9%; in [2], 3.99%; in assay [3], 38.4%; in assay [4], 1.52%; in assay [5], 4.26%; in assay [6] it was 1.95%. For the same compound, the inhibition is 2.22% in [7]; -0.65% in [8]; -1.72% in assay [9]; 0.5% in assay [10]; 11.4% in [11]; 1.26% in [12]. For the same compound, the inhibition in assay [13] came to 7.68%; in [14] it was 9.42%; in assay [15], 40.7%; in [16], 4.6%; in assay [17], 23.1%; in [18], 1.22%. The figures for the inhibition in [19] and in assay [20] were 11.5% and 3.59%, respectively.
With `COc1ccccc1Nc1ncc(-c2ccccc2)o1`, the inhibition was 2.18% in [1]; 4.57% in assay [2]; 4.66% in assay [3]; 3.64% in assay [4]; 1.96% in assay [5]; 3.07% in assay [6]. For the same compound, the inhibition is 2.81% in assay [7]; 2.55% in assay [8]; 3.03% in [9]; 2.99% in assay [10]; 3.7% in assay [11]; 4.07% in assay [12]. Moreover, the inhibition in assay [13] was 3.77%; in assay [14] it was 0.8%; in [15] it was 23.5%; in assay [16], -0.3%; in [17], 0.19%; in [18], 3.05%. In addition, the inhibition came out at 4.52% in assay [19] and 0.08% in assay [20].
